Results filed as inconclusive are left out. Unmarked numbers belong to inactive results. Calls follow the shape of the dose curve; as a rule, active = well fitted cell-killing curve with a large enough effect; inconclusive = small, poorly fitted or top-dose-only effect, or effect the other way; inactive = flat fitted curve, though single readings scatter.
System: CAOV3
Test: Primary qHTS to identify gynecologic anti-cancer compounds using libraries of approved drugs and bioactive compounds (AID 1345084); also: nearly all actives have a fitted effect of over 55% in size
Settings: Gynecologic cancer cell panel viability, ATPlite luminescence, 48 h; series mostly up to 57.5 µM; activity change, negative = cytotoxicity: at the top concentration
In short: (§1)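 Cell viability after 48 h drug treatment, ATPlite luminescence readout; five doses.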
% is scaled to controls: 0 for no effect and ±100 for the full control effect.

Structure (SMILES) | activity change, negative = cytotoxicity
CC(=O)OC1C(O)CC2(C)C(CCC(C)C23Cc2c(O)cc(CO)c(C=O)c2O3)C1(C)C (stereo not drawn) | 0.274% [at 25.3 µM]
Cc1[nH]nc(C(F)(F)F)c1Cc1sc2c(c1C(=O)N1C[C@](C)(O)CO1)c(=O)n(C)c(=O)n2C(C)C | 11.3%
O=C(CC1C(=O)Nc2ccccc21)OC[C@H]1O[C@@H](OCCc2ccc(O)cc2)[C@H](O)[C@@H](O)[C@@H]1O (stereo partly drawn) | 24.6% [at 25.3 µM]
CC1CCC23COC(=O)C2=CC(O)CC3C1(C)CCC1=CC(O)OC1=O (stereo not drawn) | -19.4% [at 38.5 µM]

System: CASKI
Test: as above
Settings: Gynecologic cancer cell panel viability, ATPlite luminescence, 48 h; series mostly up to 57.5 µM; activity change, negative = cytotoxicity: at the top concentration
In short: as §1

Structure (SMILES) | activity change, negative = cytotoxicity
C/C=C(\C)C(=O)O[C@H]1[C@@H](O[C@]2(COC(=O)CC(C)C)O[C@H](COC(=O)C(C)CC)[C@@H](OC(C)=O)[C@@H]2O)O[C@H](COC(C)=O)[C@@H](O)[C@@H]1O (stereo partly drawn) | 0.905% [at 25.3 µM]
C=C(C(=O)O)C1CC2=C(C)CCCC2(C)C[C@@H]1O (stereo partly drawn) | 18.3%
O=C(NCc1ccc(F)cc1)C(=O)c1c[nH]c2ccccc12 | -10.6%
C/C(=C\C=C\C(C)C1CCC2(C)C3CCC4C(C)(C)C(=O)CCC45CC35CCC12C)C(=O)O (stereo not drawn) | 1.52% [at 25.3 µM]
C/C(=C\CCC(C)CCO)C(=O)OC1(C)CCC2C(C(=O)O)=COC(OC3OC(CO)C(O)C(O)C3O)C21 (stereo not drawn) | -3.68% [at 25.3 µM]
CC(=O)O[C@@H]1[C@@H](OC(=O)/C=C/c2ccccc2)[C@@H](OC(C)=O)[C@H](O[C@H]2[C@@H]3C=CO[C@@H](O[C@@H]4O[C@H](CO)[C@@H](O)[C@H](O)[C@H]4O)[C@@H]3[C@@]3(CO)O[C@@H]23)O[C@H]1C | 9.5% [at 25.3 µM]
CCN(CC)Cc1ccc(C(=O)N(CCc2ccccc2OC)[C@@H]2CCNC2)cc1 | -0.115% [at 25.3 µM]
O=C1OCc2cc3cccc(O[C@@H]4O[C@H](CO)[C@@H](O)[C@H](O)[C@H]4O)c3c(O)c21 | 3.08% [at 38.5 µM]
N#Cc1ccc(C(=O)N2CCC3(CC2)N=C(N)c2c(F)ccc(F)c2N3)cn1 | -5.38%
CCCCc1ccc(C(=O)Nc2cc(-c3ccc(Cl)cc3)nn2-c2ccc(Cl)cc2)cc1 | -5.03%
O=C(C(c1ccccc1)c1ccccc1)N1CCN(CC(O)COc2cccc3ncccc23)CC1 (stereo not drawn) | -5.76%
CC(C)c1cc2c(c(O)c1O)[C@@]13CCCC(C)(C)[C@@H]1[C@H](OC3=O)C2=O | 10.2% [at 38.5 µM]
CC(C)CNCc1ccc(-c2ccccc2S(=O)(=O)N2CCCC2)cc1 | 1.13%
Nc1nc2c(c(N3CCNCC3)n1)CCC1=C2[C@@H]2CCCC[C@@H]2O1 | -23.8%
CC1(C)CC[C@]2(C(=O)O)CC[C@]3(C)C(=CCC4[C@@]5(C)CC[C@H](O[C@@H]6O[C@H](C(=O)O)[C@@H](O[C@@H]7OC[C@@H](O)[C@H](O)[C@H]7O)[C@H](O)[C@H]6O)C(C)(C)C5CC[C@]43C)C2C1O (stereo partly drawn) | 0.385% [at 25.3 µM]
N[C@H]1Cc2ccccc2N(O)C1=O | 9.99%
C=C1CCC2C(C)(C)C(O)CCC2(C)C1CCC(C)CCOC(C)=O (stereo not drawn) | 17.3% [at 38.5 µM]
CC(C)(C)NS(=O)(=O)c1cncc(-c2cc(F)c3nc(N)nn3c2)c1 | -12.8%
C/C=C/C=C/C(O)=C1\C(O)=C(C)C(=O)[C@@]2(C)OC(=O)[C@@](C)(NC(=O)/C=C/C(=O)O)[C@@H]12 | -2.75% [at 25.3 µM]
C[C@@H]1CCC2C(C)(C)[C@H](O)CC[C@]2(C)[C@@]12Cc1c(O)cc3c(c1O2)CN([C@@H](CCC(=O)O)C(=O)O)C3=O (stereo partly drawn) | 28.7% [at 25.3 µM]

Structure (SMILES) | activity change, negative = cytotoxicity
C/C=C/C=C/C(O)=C1\C(=O)[C@]2(C)C3C(C(=O)CC/C=C/C)=C(O)C4(C)C1[C@]1(C)O[C@@]4(O)[C@@]3(C)O[C@@]12O | -2.56% [at 25.3 µM]
C[C@@H]1O[C@@H](O[C@H]2[C@H](OC(=O)[C@]34CCC(C)(C)C[C@H]3C3=CCC5[C@@]6(C)C[C@H](O)[C@H](O[C@@H]7O[C@H](CO)[C@@H](O)[C@H](O)[C@H]7O)[C@@](C)(CO)C6[C@H](O)C[C@@]5(C)[C@]3(C)CC4)OC[C@H](O)[C@@H]2O)[C@H](O)[C@H](O)[C@H]1O[C@@H]1OC[C@@H](O)[C@H](O[C@@H]2OC[C@](O)(CO)[C@H]2O)[C@H]1O (stereo partly drawn) | 15.5% [at 6.55 µM]
C1CCC[C@H]2CCCN3CC[C@@H](CCCCCC[C@@H]4CCCN5CC[C@@H](CC1)O[C@@H]45)O[C@@H]23 | -13.7% [at 0.155 µM]
Cc1[nH]c2ccccc2c1C1=C(NCCc2ccc(F)cc2)C(=O)N(C)C1=O | 0.0914%
OC[C@H]1O[C@@H](O[C@H]2[C@H](OCCc3ccccc3)O[C@H](CO)[C@@H](O)[C@@H]2O)[C@H](O)[C@@H](O)[C@@H]1O | 9.3% [at 25.3 µM]
C=C1[C@@H]2CC[C@@H]3[C@@](CCC4C(C(=O)O)(C(=O)O)C[C@@H](O[C@@H]5O[C@H](CO)[C@@H](O)[C@H](O)[C@H]5OC(=O)CC(C)C)C[C@]43C)(C2)[C@H]1O (stereo partly drawn) | -0.897% [at 25.3 µM]
CC(=O)C1=C(C)N(c2cccc(C(F)(F)F)c2)C(=O)N[C@H]1c1ccc(C#N)nc1 | 11.8% [at 11.6 µM]
CC(CCC1(O)OC2CC3C4CCC5CC(O[C@@H]6O[C@H](CO)[C@@H](O)[C@H](O)[C@H]6O[C@@H]6O[C@@H](C)[C@H](O)[C@@H](O)[C@H]6O)C(O)CC5(C)C4CCC3(C)C2C1C)CO[C@@H]1O[C@H](CO)[C@@H](O)[C@H](O)[C@H]1O (stereo partly drawn) | -0.222% [at 11.6 µM]
OCC1OC(Oc2cc(O)cc(/C=C/c3ccc(O)cc3)c2)C(O)C(O)C1O (stereo not drawn) | -13.2% [at 38.5 µM]
CCC(C)/C=C(C)/C=C/c1cc2c(cn1)C(=O)C(C)(OC(C)=O)C(O)=C2Cl (stereo not drawn) | -4.52% [at 38.5 µM]
CC1=CC(=O)CC(C)(C)[C@@]1(O)CC[C@@H](C)O[C@@H]1O[C@H](CO)[C@@H](O)[C@H](O)[C@H]1O | 4.5% [at 38.5 µM]
CC1(C)CCC[C@@]2(C)C1[C@H](OC(=O)/C=C/C=C/C(=O)O)C=C1COC(=O)[C@@]12O (stereo partly drawn) | 10.3% [at 38.5 µM]
O=C1NC2CCc3nc4ccccc4c(=O)n3C2=Nc2ccccc21 (stereo not drawn) | -8.39% [at 38.5 µM]
CC(C)[N+]1(C)C2CCC1CC(OC(=O)C(CO)c1ccccc1)C2 (stereo not drawn) | 3.09%
COc1cc2oc(-c3ccc(O)cc3O)cc2c(OC)c1CC=C(C)C | 0.795% [at 38.5 µM]
CC(=O)OC1C(O)CC2(C)C(CCC(C)C23Cc2c(O)cc(CO)c(C=O)c2O3)C1(C)C (stereo not drawn) | 8.25% [at 25.3 µM]
Cc1[nH]nc(C(F)(F)F)c1Cc1sc2c(c1C(=O)N1C[C@](C)(O)CO1)c(=O)n(C)c(=O)n2C(C)C | -4.34%
O=C(CC1C(=O)Nc2ccccc21)OC[C@H]1O[C@@H](OCCc2ccc(O)cc2)[C@H](O)[C@@H](O)[C@@H]1O (stereo partly drawn) | 1.6% [at 25.3 µM]
CC1CCC23COC(=O)C2=CC(O)CC3C1(C)CCC1=CC(O)OC1=O (stereo not drawn) | -1.6% [at 38.5 µM]

Reference: PubChem BioAssay (NCATS)
